Source: PubChem BioAssay AID2514 (National Center for Advancing Translational Sciences (NCATS), 2010)
Inconclusive results are not listed. Activity calls are given as the source filed them. The call rests on the fitted dose curve; in most records, active means well fitted activation curve with a large enough effect; inconclusive means small, poorly fitted or top-dose-only effect; inactive means no such curve, though single readings can be large or run the other way.

Assay: Confirmation Concentration-Response Assay for Enhancers of SMN2 Splice Variant Expression for Probe SAR
Conditions: HEK293 SMN2 exon7 splicing luciferase reporter, luminescence
Source text: NIH Chemical Genomics Center [NCGC] NIH Molecular Libraries Probe Production centers Network [MLPCN] MLPCN Grant: R03 MH084179-01 Assay Submitter (PI): Elliot Androphy NCGC Assay Overview: Spinal muscular atrophy (SMA) is caused by insufficient levels of the survival motor neuron protein SMN. The SMN locus on chromosome 5q13 contains two inverted copies of SMN called SMN1 and SMN2 which are 99% identical at the amino acid level. SMN1 is a fully functional protein and SMN2 skips exon 7 90% of the time. Skipping of exon 7 produces non-functional protein product. 10% of the SMN2 protein includes exon 7 and is fully functional. In the SMA disease state, mutations in the SMN1 locus are the cause of the disease state. Because only 10% of SMN2 is of the fully functional form, it is not sufficient to overcome the deficiency produced by the loss of the SMN1 product. A therapy that either increase the amount of SMN2 product made or to increase the inclusion of exon 7 has been proposed for the treatment of SMA. We have designed an assay to identify small molecules that can increase the amount of functional SMN2 product by appending a luciferase reporter gene after the native SMN2 gene, such that inclusion of exon 7 in the expressed product places the luciferase sequence in frame, thus generating functional luciferase enzyme. […]

Brc1ccc(-c2csc(N3CCCCC3)n2)cc1
Potency: 13.7 µM (active)
